# Measured values reported in PubChem BioAssay AID1159506 (National Center for Advancing Translational Sciences (NCATS), 2015).
# The full ranking holds about 59,000 sequences; the median of the read-out is about -0.00055, and the lowest 2% start at about -2. The entries come from a sample that favours the lowest values as a whole.
# Experiment: Identification of proteins required for the processing of the EWS-FLI1 nascent transcript;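 also: robust z of luciferase light less the median z of siRNAs with the same seed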
# Conditions: TC32 Ewing sarcoma NR0B1-luc vs CMV-luc (EWS-FLI1 target promoter against control promoter), 48 h; screened at 20 nM (by protocol)
# Method: Ewing sarcoma (ES) cells depend on the EWS-FLI1 fusion transcription factor for cell survival. Using an assay of EWS-FLI1 activity and genome-wide siRNA screening we have identified proteins required for the processing of the EWS-FLI1 nascent transcript. Parallel genome-wide siRNA-mediated RNAi screens were conducted in Ewing sarcoma TC32 cell lines expressing a luciferase (luc) reporter protein driven by either the promoter of the EWS-FLI1 target gene NR0B1 (TC32-NR0B1-luc) or the CMV promoter (TC32-CMV-luc). Luciferase activity was assessed 48 hours post siRNA-transfection.
# Twenty microl of serum-free media containing Lipofectamine RNAiMax (0.05 microl) was added to wells containing siRNA (0.8 pmol). Lipid and siRNA were allowed to complex for 45 min at ambient temperature before addition of 600 cells in RPMI-1640, 20% FBS to yield final transfection mixtures containing 20 nM siRNA in RPMI-1640, 10% FBS. Luciferase expression was measured using OneGlo (Promega, Madison, WI). The genome-wide screening campaign was conducted using Ambion's human genome library version 4.1 (Ambion, Austin TX). This library targets approximately 21000 human genes, three siRNAs per gene. Each siRNA is arrayed in an individual well of a 384-well plate. Parallel transfections were conducted in TC32-NR0B1-luc and TC32-CMV-luc cell lines and luciferase expression (OneGlo, Promega) was assayed 48 h later on a PerkinElmer Envision 2104 Multilabel plate reader (PerkinElmer, Waltham, MA). Qiagen's AllStars Negative control was incorporated on all screening plates for normalization (16 wells per plate). Qiagen, Germantown, MDsiGL4 was incorporated as a positive transfection control (16 wells per plate) on all plates. […] The raw luciferase data for the NR0B1- and CMV-luc screens were normalized and z-score-MAD transformed using standard methods (Chung et al., 2008). The miRNA-like seed sequence of every siRNA was determined and the median z-score for all siRNA sequences with the same seed sequence was calculated. This z-score was subtracted from the z-score associated with each siRNA with that seed sequence to generate a seed-adjusted z-score value (Z) that was used when the results for the three siRNAs corresponding to each gene were compared (Marine et al., 2012)
row,Sequence,seed-corrected z-score
1,UGUUUCUCUGACUUGAGUG against IFI27L2,-2.28
2,UCCUGAUCUAUCCAUAGGC against IFITM3,-0.0222
3,UUUUCGAGGACAUUGACUG against FMN1,0.159
4,UGUUGCAUUCUUGUCAUCC against CRAMP1,-0.303
5,AUAAGAUUGGAAUUCGACG against ARL6,0.549
6,UAUUCGCACAGGCUGAUUC against BBS12,0.0215
7,UUCCUUAGCAGGUAUCGCG against PDZD7,0.373
8,UCUGUUGUUAGCACACGUC against NID1,-0.891
9,AUAUUGUUUAGCUCCACGG against MASP1,0.285
10,UUUACGACGCAUCUCAGCC against ARCN1,-2.64
11,AUAGUAAUGCCGGAACAGC against GPR108,-2.74
12,GAUGCUACGAUACCAGCCA against LYPLA2P2,1.26
13,UUGACGGUAAUAUCUGUCC against SMU1,-3.14
14,UGUUCAUCAAGAGGUUUCC against NUP188,0.194
15,AAGGCUCCAAUGAUAAGUG against NRG4,-0.154
16,UUCUUUAUGCACAACUCCC against MYO1C,-2.91
17,UUGUGGUAGAUGGGACUGG against DOK3,-3.05
18,UUGUAUGAUUUUGCAAUUG against LINC01014,-0.168

row,Sequence,seed-corrected z-score
1,UGAUAGAUGAAUAUCAUCC against KIAA0232,-0.728
2,UUCUCGAUGCUUGUGGUUU against DMBX1,-0.553
3,UCUCUUUGUGGUGUACUUG against FGF13,-12.9
4,UACUGCUUCGUAUCUGUCC against PIH1D2,-2.13
5,AUAGUUCCUUUGACUAUGG against IKZF5,-0.306
6,UCUGGAUCUGGUUUGCUGC against ZBTB3,-1.18
7,UCAAAUUCGUCCUGGGUCC against UGT1A5,-1.44
8,UUGGAACAUAUUGGGAUCG against DDN,-0.0544
9,UACGUACUCAUUCUUCAGG against CMC2,-0.986
10,UUUCCUUUGGUUGUUAAUG against FDX1,-0.575
11,UUGGUUAACUGGUCAAUCC against SLC40A1,-0.655
12,UAACCGUUCCCGCAAACAC against TFAP2E,-0.2
13,UCUCUUGAUGUGGACACUC against ITGAD,-0.0619
14,UUCGUUCCAACAUAGGCUG against AGBL1,-2.49
15,UUCUUGAGAAGCAGGUUCU against STAT6,-0.716
16,UCUCGUUCAGUUAUCUGCC against HECW2,0.826
17,AUCAAUGACAUAAUCGCUG against SHANK3,-0.601
18,UUCAUAAAGAGGAGGUACC against CLUH,0.239
